TDP43 rescue = qHTS of TDP-43 Inhibitors; hit rate 1.8% among 410,000; TDP-43 expressing yeast growth rescue, BacTiter-Glo, 24 h; Potency, µM (doses to about 46.1 µM), inactives show at the top dose growth rescue (activation), usual class: activators; also: potency is read from the fitted curve at half-maximal effect; % of control where 0% means no effect; nearly all actives have a fitted effect of over 50% in size
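Galactose-induced TDP-43 yeast, OD600=0.02, compound pinned; 24 hr, 30 deg C; BacTiter-Glo luminescence for growth. Inhibitors of TDP-43 toxicity read as activators.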
LDHA inh = qHTS assay for inhibitors of human lactate dehydrogenase. purified LDHA, NADH/diaphorase-resazurin fluorescence; stronger effect = lower value. AID 1347041, 2019. activity change, % (values are at about 110 or 230 µM). hit rate 0.15% among 480,000. L-lactate dehydrogenase A chain (Homo sapiens), P00338; in the data active = activity change below about -30%; inconclusive = mostly about -25% to -30%;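 also: plate controls were DMSO wells for no effect and wells without enzyme for full effect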
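LDH5 2 nM; NADH 0.06 mM, pyruvate 0.2 mM; 200 mM Tris pH 7.4, EDTA, Tween-20; 5 min RT. Detection: diaphorase 0.133 mg/mL + resazurin 37 µM, fluorescence ex540/em590 at 0 and 20 min; normalized to enzyme-free and DMSO wells.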
FUS yeast rescue = qHTS for Suppressors of FUS Proteinopathy: Primary screen using FUS-linked yeast assay; hit rate 0.24% among 390,000; S. cerevisiae FUS-expressing, growth rescue, OD600, 24 h; Potency, µM (top dose mostly 76.6 µM), hits mostly activators;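 also: potency is read from the fitted curve at half-maximal effect; plate controls were DMSO vehicle for no effect and reference control for full effect; nearly all actives have a fitted effect of over 55% in size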
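Yeast expressing FUS under galactose induction, OD 0.005 in 2% galactose medium; compounds in a dilution series, 24 h at 30C. Growth rescue by absorbance at 600 nm; CP55940 positive control, DMSO negative.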
aSyn rescue = qHTS of alpha-syn Inhibitors | Yeast expressing alpha-synuclein, growth rescue, BacTiter-Glo, 24 h | Potency, µM (top dose mostly 46.1 µM), for inactives: at the highest dose growth rescue (activation), usual class: activators | hit rate 0.14% among 370,000 | AID 652106, 2013; also: potency is read from the fitted curve at half-maximal effect; % of control where 0% means no effect; nearly all actives have a fitted effect of over 65% in size
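Galactose-induced alpha-syn yeast (OD600=0.02, raffinose-pregrown) + pinned cpd, 24 hr, 30 deg C; growth by BacTiter-Glo luminescence. Growth restoration scores as activation.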
Abeta rescue = qHTS for compounds that reverse cellular toxicity of Amyloid beta (A-beta) peptide in yeast: Primary Screen; yeast expressing A-beta42, growth rescue, OD600, 48 h; response scale: 0% DMSO, 100% iron-clioquinol control; Potency, µM (highest dose often 46.1 µM), hits mostly activators; hit rate 0.063% among 410,000; AID 1347071, 2019; also: potency is read from the fitted curve at half-maximal effect; nearly all actives have a fitted effect of over 55% in size
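Yeast A-beta toxicity model in growth medium with pinned compounds, 48 h at 30 C; growth read as absorbance at 600 nm. Normalized to FeCl3/clioquinol equimolar mix (positive) and DMSO (negative).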
mIDH1 inhibitor = qHTS for Inhibitors of mutant isocitrate dehydrogenase 1 (IDH1): qHTS; IDH1-R132H enzyme, NADPH consumption, diaphorase/resazurin fluorescence; Potency, µM (highest dose often 76.6 µM), without a hit: top-dose activity change, negative = inhibition, actives largely listed as inhibitors; hit rate 0.093% among 390,000; AID 602179, 2012; also: potency is read from the fitted curve at half-maximal effect; % is scaled to controls: 0 for no effect and ±100 for the full control effect; nearly all actives have a fitted effect of over 65% in size
Target sequence (O75874 whole entry R132H, stated change not applied): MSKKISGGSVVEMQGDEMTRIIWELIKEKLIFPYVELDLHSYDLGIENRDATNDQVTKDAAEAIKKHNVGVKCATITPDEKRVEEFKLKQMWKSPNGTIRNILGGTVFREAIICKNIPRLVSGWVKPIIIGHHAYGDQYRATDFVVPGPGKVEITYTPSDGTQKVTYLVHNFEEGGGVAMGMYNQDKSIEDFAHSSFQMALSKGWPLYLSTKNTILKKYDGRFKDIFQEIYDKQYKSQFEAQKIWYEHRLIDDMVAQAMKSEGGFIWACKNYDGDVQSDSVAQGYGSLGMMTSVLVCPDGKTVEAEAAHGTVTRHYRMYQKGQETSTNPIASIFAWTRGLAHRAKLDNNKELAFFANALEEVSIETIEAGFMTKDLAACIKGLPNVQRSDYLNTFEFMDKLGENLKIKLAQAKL
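IDH1-R132H (0.5 ug/mL dispensed) in pH 7.5 Tris buffer was preincubated 30 min with compound, then given a substrate mix of 0.016 mM NADPH and 2 mM alpha-KG for 80 min at room temperature; remaining NADPH was read by diaphorase/resazurin fluorescence.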
An asterisk follows results filed as active; i = inactive; ? = inconclusive; · = no result shown; [ ] = dose if it differs, or a comment. This is a sample that favours compounds with a hit; in the whole collection about 2% have one here. Unless noted, calls follow the shape of the dose curve; as a rule, active = well fitted curve in the direction sought with a large enough effect; inconclusive = small, poorly fitted or top-dose-only effect, or another doubt; inactive = no such curve, though single readings can be large; an effect the other way counts as inactive or inconclusive.

SMILES	TDP43 rescue	LDHA inh	FUS yeast rescue	aSyn rescue	Abeta rescue	mIDH1 inhibitor
N#Cc1ccc(C(=O)N2CCN(c3nc4ccc(F)cc4s3)CC2)cc1	?	-0.4	i	·	i	2.3%
CCOc1ccc(N2C(=O)/C(=C/c3ccco3)C(=O)NC2=S)cc1	-6.8%	-36.9*	?	-15.0%	i	-9.6%
CCC(=O)O[C@H]1CC[C@H]2[C@@H]3CCC4=CC(=O)CC[C@]4(C)[C@H]3CC[C@]12C	14.1µM*	-1.6	i	0.6%	i	19.0%
N#Cc1ccccc1Cn1cc(C(=O)C2CC2)c2ccccc21	20µM*	1.7	i	10.7%	i	0.2%
Cc1oc(-c2ccccc2Cl)nc1CN1C(=O)CN=C(c2ccccc2)c2ccccc21	35.5µM*	-5.5	i	-30.9%	i	-15.7%
C/C(=N\NC(N)=S)C12CC3CC(CC(C3)C1)C2	14.1µM*	-6.8	i	5.7%	?	1.9%
O=[N+]([O-])c1ccc(N2CC2)c([N+](=O)[O-])c1	-17.0%	-7.6	i	-1.1%	i	-6.0%
O=C(Nc1ccc2c(c1)OCCO2)c1cccn(Cc2cccc([N+](=O)[O-])c2)c1=O	-1.3%	-0.8	i	·	i	5.7%
O=C1N(c2ccc(Cl)cc2)C(c2cccnc2)N2CCCN12 (configuration not stated)	35.5µM*	-0.5	i	?	i	-2.9%
COc1ccc(C(C#N)C(C)=O)cc1 (configuration not stated)	·	11.0	·	·	·	·
O=C1NC(=O)N(Cc2cccs2)C(=O)/C1=C/c1ccc(N2CCOCC2)cc1	6.8%	-46.3*	i	-5.4%	i	-1.8%
CCCCn1nnnc1C(c1cccc2ccccc12)N1CCC2(CC1)C(=O)NCN2c1ccccc1 (configuration not stated)	-8.5%	0.0	10µM*	12.2%	i	·
Nc1c(Br)cc([N+](=O)[O-])cc1[N+](=O)[O-]	12.6µM*	-7.0	i	1.3%	i	3.9%
O=c1[nH]c2ccccc2n1C1CCN(C(c2cc3ccccc3o2)c2nnnn2Cc2ccccc2)CC1 (configuration not stated)	18.9%	-6.5	8.91µM*	3.1%	i	·
CN(CC1COc2ccccc2O1)c1nc(-c2cccnc2)nc2ccccc12 (configuration not stated)	8.91µM*	5.3	i	-15.9%	i	5.8%
CN1C(=O)/C(=C\c2ccc(Br)s2)C(=O)NC1=S	-93.5%	-13.2	i	-62.7%	i	0.0%
Cc1cc(C[N+](C)(C)C)oc1C	·	11.9	·	·	·	·
COCCCn1c(N)c(C(=O)Nc2ccccc2)c2nc3ccccc3nc21	8.2%	17.0	i	14.9%	i	2.9%
O=C1c2ccccc2S(=O)(=O)c2cc(C(=O)N3CCN(c4c(Cl)cncc4Cl)CC3)ccc21	12.6µM*	0.2	20µM*	-0.3%	i	0.0%
Cc1cc2ccccc2n1CC(=O)NCC1(CC(=O)O)CCCCC1	·	-11.2	·	·	·	·
O=C1NCN(c2ccccc2)C12CCN(C(c1ccccc1OC(F)(F)F)c1nnnn1Cc1ccccc1)CC2 (configuration not stated)	0.0%	-4.7	10µM*	0.7%	i	·
Cc1c(Cl)ccc2sc(N3CCN(C(=O)CCS(=O)(=O)c4ccc(F)cc4)CC3)nc12	17.8µM*	-7.6	?	·	i	2.2%
CCN(CC)C(=O)c1ccc2c(c1)C1C(Cl)C(Sc3ccccc3[N+](=O)[O-])CC1C(C(=O)O)N2 (configuration not stated)	-33.8%	2.0	39.8µM*	-23.3%	i	-2.8%
CC(C)Oc1cccc(NC(=O)c2cccn(Cc3ccc4c(c3)OC(F)(F)O4)c2=O)c1	23.2%	6.2	i	11.3%	i	3.4%
Cc1cc(C)cc(N2C(=O)NC(=O)C3(Cc4cc(C)ccc4N(C)C3)C2=O)c1 (configuration not stated)	·	9.6	·	·	·	·
SMILES	TDP43 rescue	LDHA inh	FUS yeast rescue	aSyn rescue	Abeta rescue	mIDH1 inhibitor
N#Cc1ccccc1NC(=O)c1cccn(Cc2ccccc2)c1=O	22.4µM*	-4.0	i	·	i	-4.8%
CCC(C)NC(=O)c1c(N)n(CCCOC)c2nc3ccccc3nc12 (configuration not stated)	25.1µM*	9.8	i	10.8%	i	4.3%
CSCCC(c1nnnn1-c1ccc2c(c1)OCCO2)N1CCC(n2c(=O)[nH]c3ccccc32)CC1 (configuration not stated)	12.3%	-9.1	25.1µM*	0.8%	i	·
COc1cc(CNC2CN3CCC2CC3)ccc1OCc1c(F)cccc1Cl (configuration not stated)	·	3.9	·	·	·	·
S=C(NCCc1ccccc1)N1Cc2ccccc2-n2nncc2C1	22.4µM*	-36.4*	i	-0.5%	i	20.0%
C[N+](C)(C)Cc1cccs1	·	-0.2	·	·	·	·
CCOc1ccccc1N=C1SCCCN1C	-14.4%	-37.7*	i	-15.9%	i	5.4%
C[C@H](CCC(=O)O)[C@H]1CC[C@H]2[C@@H]3[C@H](O)C[C@@H]4C[C@H](O)CC[C@]4(C)[C@H]3CC[C@]12C	22.4µM*	-3.6	?	6.0%	i	-6.2%
O=S(=O)(NC1CCCCCCC1)OCC(Cl)(Cl)Cl	35.5µM*	2.6	i	-16.1%	i	1.5%
COc1ccc(N2C(=O)NC(=O)/C(=C\c3ccccc3[N+](=O)[O-])C2=O)cc1	-14.0%	?	i	-9.2%	i	-3.9%
CC(C)(O)[C@H]1O[C@H]2CC[C@@]3(C)[C@@](O)(CC[C@H]4Cc5c([nH]c6ccccc56)[C@@]43C)C2=CC1=O	22.4µM*	5.7	?	2.6%	?	-9.6%
N#Cc1c(-c2cccc(-c3no[n+]([O-])c3C#N)c2)no[n+]1[O-]	·	2.6	·	·	·	·
CCCNc1nc(-c2cc(C(=O)Nc3ccccc3)on2)cc(C(C)C)n1	17.8µM*	1.9	i	12.6µM*	i	5.0%
CCOC(=O)CNC(=O)N1Cc2ccccc2-n2nncc2C1	0.0%	-33.2*	i	3.1%	i	-6.4%
COC(=O)C1=C(c2ccc(-c3ccccc3)c(F)c2)C[C@@H]2CC[C@H]1N2C(=O)NC1CC1	20µM*	2.8	i	-9.1%	i	-5.1%
CCN(CC)P(=O)(NC(=O)C(Cl)(Cl)Cl)N(CC)CC.[Cl-].[Cl-].[Cl-].[Nd+3]	0.0%	-49.0*	i	-3.4%	i	1.7%
COc1cc(/C=C(/C)[N+](=O)[O-])cc(OC)c1OC	·	3.0	·	·	·	·
O=C1CCN(C(=O)CCCn2c(=O)oc3ccccc32)CC1	2.4%	-0.2	i	0.9%	i	2.0%
N#Cc1ccccc1Cn1cc(C(=O)c2ccco2)c2ccccc21	14.8%	1.2	i	1.6%	i	-5.3%
Cc1cc(C)c(NC(=O)c2cn(Cc3ccccc3)nn2)c(C)c1	·	8.1	·	·	·	·

Screens (PubChem)
